The values below come from PubChem BioAssay (EPA / NIEHS).

Calls of active or inactive are those of the source. Rule for the calls: active = hit-call score of the fitted dose curve at least 0.9, where 1 is the maximum; inactive = score below 0.9.

As a reminder, the AC50 is the midpoint of the concentration-response curve, whichever way the signal moves.

Read-out in the first test: catalase (CAT), CAT (gene 847)
As to the kind of experiment: LTEA_HepaRG_CAT: Life Technologies and Expression Analysis (LTEA) Assay for catalase (CAT) using HepaRG (AID 2283452).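 For AC50: TaqMan qRT-PCR signal normalized to ACTB GAPDH and POLR2A housekeeping genes.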 Conditions: mRNA level, 48 h; actives raise or lower the signal. The gist of the method:
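Expression of CAT was quantified by TaqMan qRT-PCR with ACTB/GAPDH/POLR2A normalization after 48 h chemical exposure of HepaRG. Eight-point half-log series, top 100 uM, in 0.5% DMSO; gain or loss fitted against vehicle.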
Turning to `COc1ccc2c(c1)c(CC(=O)O)c(C)n2C(=O)c1ccc(Cl)cc1`, the compound was called inactive.
Regarding `CNCc1cc(F)ccc1Oc1ccc(Cl)c(Cl)c1`, the AC50 was 82.8 µM (active).
In the case of `C[Si]1(C)O[Si](C)(C)O[Si](C)(C)O[Si](C)(C)O1`, the result was inactive.
Same read-out and setting: the entry for `COCCOCCOC` is “inactive”; for `COC(=O)c1ccc(O)cc1` it is “inactive”; for `O=C(O)CCCCC(=O)O` it is “inactive”.
On the same count and under the same terms, the entry for `Cc1cc(=O)[nH]c(=S)[nH]1` is “inactive”.
Still for that read-out and setting: the result for `Cc1nc(-c2ccc3c(c2)CCN(CCC2CCC(NC(=O)/C=C/c4ccc(F)cc4)CC2)CC3)no1` (configuration not stated) reads “inactive”; that for `CC1=C(/C=C/C(C)=C/C=C/C(C)=C/CO)C(C)(C)CCC1`, “inactive”; that for `CC(=O)OC/C=C(\C)CCC=C(C)C`, “inactive”.
Turning to `COc1ccc(C)cc1N`, the compound was classed as inactive.
`OC[C@@H](O)[C@@H](O)[C@H](O)[C@H](O)CO`: the compound was called inactive.
On the same count and under the same terms, the entry for `NS(=O)(=O)c1cc2c(cc1Cl)NCNS2(=O)=O` is “inactive”; for `NCCO` it is “inactive”.
Take `COc1ccc(S(=O)(=O)N2C(=O)[C@@](c3ccccc3OC)(N3C[C@H](O)C[C@H]3C(=O)N(C)C)c3cc(Cl)ccc32)c(OC)c1`: the AC50 was 23.7 µM (active).
Take `c1cc(-c2ccncc2)ccn1`: the call was inactive.
On the same count and under the same terms, the result for `Cc1nc(C)nc(N2C[C@@H](C)N(c3ccnc([C@@H](C)O)n3)[C@@H](C)C2)n1` reads “inactive”; that for `Cc1cccc([N+](=O)[O-])c1C`, “inactive”.
For `Cc1oc(-c2ccccc2)nc1CCOc1cccc2c1ccn2CCC(=O)O`, the AC50 is 88.3 µM (active).
In the case of `CCOC(=O)CCC(=O)OCC`, the result was inactive.
With `CN[C@H]1CC[C@@H](c2ccc(Cl)c(Cl)c2)c2ccc(S(N)(=O)=O)cc21`, the concentration at half-maximal activity (AC50) was 50 µM (active).
For `NC(=O)Cn1c(=O)cc(CCN2CCN(c3nccc4sccc34)CC2)c2ccc(F)cc21`, the compound was called inactive.
Still for that read-out and setting: the result for `CCCCCC(=O)O` reads “inactive”; that for `Cc1ccc(C)c(O)c1C`, “inactive”.
The same measure, in the same setting: the result for `CC=Cc1ccc(O)c(OC)c1` reads “inactive”.
Same read-out and setting: the result for `CCCCN(CCCC)CCCC` reads “inactive”; that for `C=CCc1ccc(O)c(OC)c1`, “inactive”; that for `CCCCCCCCCCCCCO`, “inactive”.
On to `CC(CO)OC(C)CO` (configuration not stated) (tested in a mixture with another compound), for which the result was inactive.

Read-out in another test: flavin-containing dimethylaniline monooxygenases 3 (FMO3), FMO3 (gene 2328)
As to the kind of experiment: LTEA_HepaRG_FMO3: Life Technologies and Expression Analysis (LTEA) Assay for flavin-containing dimethylaniline monooxygenases 3 (FMO3) using HepaRG (AID 2283453).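 For AC50: differentiated human HepaRG liver cells in serum-free induction medium; FMO3 transcript by TaqMan qRT-PCR normalized to ACTB GAPDH and POLR2A.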 As to conditions: mRNA level, 48 h; actives raise or lower the signal. The gist of the method: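 FMO3 transcript quantified by TaqMan qRT-PCR against three housekeeping genes after 48 h chemical exposure of HepaRG cells. Eight-point half-log series, top 100 uM, 0.5% DMSO vehicle; phenobarbital 1mM induction control; up- or down-regulation fitted.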
Turning to `COc1ccc2c(c1)c(CC(=O)O)c(C)n2C(=O)c1ccc(Cl)cc1`, the outcome was inactive.
Regarding `CNCc1cc(F)ccc1Oc1ccc(Cl)c(Cl)c1`, the concentration at half-maximal activity (AC50) is 93.3 µM (active).
In the case of `C[Si]1(C)O[Si](C)(C)O[Si](C)(C)O[Si](C)(C)O1`, the result was inactive.
Still for that read-out and setting: the entry for `COCCOCCOC` is “inactive”; for `COC(=O)c1ccc(O)cc1` it is “inactive”.
Consider `O=C(O)CCCCC(=O)O`, for which the call was inactive.
On the same count and under the same terms, the result for `Cc1cc(=O)[nH]c(=S)[nH]1` reads “inactive”.
Still for that read-out and setting: the result for `Cc1nc(-c2ccc3c(c2)CCN(CCC2CCC(NC(=O)/C=C/c4ccc(F)cc4)CC2)CC3)no1` (configuration not stated) reads “inactive”; that for `CC1=C(/C=C/C(C)=C/C=C/C(C)=C/CO)C(C)(C)CCC1`, “inactive”.
Take `CC(=O)OC/C=C(\C)CCC=C(C)C`: the compound was classed as inactive.
With `COc1ccc(C)cc1N`, the call was inactive.
Same read-out and setting: the entry for `OC[C@@H](O)[C@@H](O)[C@H](O)[C@H](O)CO` is “inactive”; for `NS(=O)(=O)c1cc2c(cc1Cl)NCNS2(=O)=O` it is “inactive”.
The same measure, in the same setting: the entry for `NCCO` is “inactive”.
For the compound `COc1ccc(S(=O)(=O)N2C(=O)[C@@](c3ccccc3OC)(N3C[C@H](O)C[C@H]3C(=O)N(C)C)c3cc(Cl)ccc32)c(OC)c1`, the concentration at half-maximal activity (AC50) was 43.3 µM (active).
Turning to `c1cc(-c2ccncc2)ccn1`, the compound was classed as inactive.
Still for that read-out and setting: the result for `Cc1nc(C)nc(N2C[C@@H](C)N(c3ccnc([C@@H](C)O)n3)[C@@H](C)C2)n1` reads “inactive”.
On the same count and under the same terms, the result for `Cc1cccc([N+](=O)[O-])c1C` reads “inactive”.
Consider `Cc1oc(-c2ccccc2)nc1CCOc1cccc2c1ccn2CCC(=O)O`, for which the concentration at half-maximal activity (AC50) is 76.7 µM (active).
For `CCOC(=O)CCC(=O)OCC`, the outcome was inactive.
As to `CN[C@H]1CC[C@@H](c2ccc(Cl)c(Cl)c2)c2ccc(S(N)(=O)=O)cc21`, the AC50 was 34.1 µM (active).
In the case of `NC(=O)Cn1c(=O)cc(CCN2CCN(c3nccc4sccc34)CC2)c2ccc(F)cc21`, the call was inactive.
For the compound `CCCCCC(=O)O`, the outcome was inactive.
For the compound `Cc1ccc(C)c(O)c1C`, the call was inactive.
Same read-out and setting: the entry for `CC=Cc1ccc(O)c(OC)c1` is “inactive”.
Still for that read-out and setting: the entry for `CCCCN(CCCC)CCCC` is “inactive”; for `C=CCc1ccc(O)c(OC)c1` it is “inactive”; for `CCCCCCCCCCCCCO` it is “inactive”.
On the same count and under the same terms, the entry for `CC(CO)OC(C)CO` (configuration not stated) (tested in a mixture with another compound) is “inactive”.

Read-out in a further test: Cytochrome P450 (CYP1A1), CYP1A1 (gene 1543)
As to the kind of experiment: LTEA_HepaRG_CYP1A1: Life Technologies and Expression Analysis (LTEA) Assay for Cytochrome P450 (CYP1A1) using HepaRG (AID 2283454). Conditions: mRNA level, 48 h; actives raise or lower the signal. A digest of the protocol:
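Using HepaRG cultures with 0.5% DMSO as vehicle, eight-concentration exposures (max 100 uM) lasted 48 h. Transcript levels were measured by TaqMan qRT-PCR and normalized to ACTB, GAPDH and POLR2A.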
For the compound `COc1ccc2c(c1)c(CC(=O)O)c(C)n2C(=O)c1ccc(Cl)cc1`, the compound was classed as inactive.
The same measure, in the same setting: the entry for `CNCc1cc(F)ccc1Oc1ccc(Cl)c(Cl)c1` is “inactive”.
Still for that read-out and setting: the result for `C[Si]1(C)O[Si](C)(C)O[Si](C)(C)O[Si](C)(C)O1` reads “inactive”.
As to `COCCOCCOC`, the concentration at half-maximal activity (AC50) was 1.22 µM (active).
As to `COC(=O)c1ccc(O)cc1`, the call was inactive.
As to `O=C(O)CCCCC(=O)O`, the AC50 is 73.7 µM (active).
Same read-out and setting: the result for `Cc1cc(=O)[nH]c(=S)[nH]1` reads 50 µM (active).
The same measure, in the same setting: the figure for `Cc1nc(-c2ccc3c(c2)CCN(CCC2CCC(NC(=O)/C=C/c4ccc(F)cc4)CC2)CC3)no1` (configuration not stated) is 23.2 µM (active); for `CC1=C(/C=C/C(C)=C/C=C/C(C)=C/CO)C(C)(C)CCC1` it is 64.1 µM (active).
Take `CC(=O)OC/C=C(\C)CCC=C(C)C`: the compound was called inactive.
The same measure, in the same setting: the entry for `COc1ccc(C)cc1N` is “inactive”; for `OC[C@@H](O)[C@@H](O)[C@H](O)[C@H](O)CO` it is “inactive”.
The same measure, in the same setting: the result for `NS(=O)(=O)c1cc2c(cc1Cl)NCNS2(=O)=O` reads “inactive”.
Regarding `NCCO`, the AC50 was 50 µM (active).
As for `COc1ccc(S(=O)(=O)N2C(=O)[C@@](c3ccccc3OC)(N3C[C@H](O)C[C@H]3C(=O)N(C)C)c3cc(Cl)ccc32)c(OC)c1`, the compound was classed as inactive.
`c1cc(-c2ccncc2)ccn1`: the AC50 was 50 µM (active).
With `Cc1nc(C)nc(N2C[C@@H](C)N(c3ccnc([C@@H](C)O)n3)[C@@H](C)C2)n1`, the result was inactive.
Regarding `Cc1cccc([N+](=O)[O-])c1C`, the call was inactive.
The same measure, in the same setting: the result for `Cc1oc(-c2ccccc2)nc1CCOc1cccc2c1ccn2CCC(=O)O` reads “inactive”.
Still for that read-out and setting: the entry for `CCOC(=O)CCC(=O)OCC` is “inactive”.
As for `CN[C@H]1CC[C@@H](c2ccc(Cl)c(Cl)c2)c2ccc(S(N)(=O)=O)cc21`, the AC50 is 76.5 µM (active).
For the compound `NC(=O)Cn1c(=O)cc(CCN2CCN(c3nccc4sccc34)CC2)c2ccc(F)cc21`, the AC50 is 10.1 µM (active).
For `CCCCCC(=O)O`, the AC50 is 70 µM (active).
On the same count and under the same terms, the result for `Cc1ccc(C)c(O)c1C` reads 68 µM (active).
For `CC=Cc1ccc(O)c(OC)c1`, the half-maximal activity concentration (AC50) was 50 µM (active).
With `CCCCN(CCCC)CCCC`, the compound was classed as inactive.
Consider `C=CCc1ccc(O)c(OC)c1`, for which the compound was classed as inactive.
The same measure, in the same setting: the entry for `CCCCCCCCCCCCCO` is “inactive”.
For `CC(CO)OC(C)CO` (configuration not stated) (tested in a mixture with another compound), the concentration at half-maximal activity (AC50) is 50 µM (active).
